# Test results taken from ChEMBL document CHEMBL3988442, “University of Dundee, Small-Polar-MMV Screening Library” (2021).
# For some of these results: Entries with a potency or affinity are not part of this list.
# How the values were obtained:
# Set-up in all cases: scale not given: direction of the effect not stated beside the values
# [1] = target: Protein translocase subunit SecA (Escherichia coli (strain K12)) (UniProt P10408); assay: Assay to Identify E. coli SecA ATPase Inhibitors; type: functional; conditions: 30 µM
# [2] = target: T1, Ubiquitin-activating enzyme e1, putative (Leishmania donovani (strain BPK282A1)) (UniProt E9BSI1); assay: Leishmania donovani Ubiquitin Activating Enzyme (LdE1); type: functional; conditions: 30 µM
# T1 sequence (whole entry): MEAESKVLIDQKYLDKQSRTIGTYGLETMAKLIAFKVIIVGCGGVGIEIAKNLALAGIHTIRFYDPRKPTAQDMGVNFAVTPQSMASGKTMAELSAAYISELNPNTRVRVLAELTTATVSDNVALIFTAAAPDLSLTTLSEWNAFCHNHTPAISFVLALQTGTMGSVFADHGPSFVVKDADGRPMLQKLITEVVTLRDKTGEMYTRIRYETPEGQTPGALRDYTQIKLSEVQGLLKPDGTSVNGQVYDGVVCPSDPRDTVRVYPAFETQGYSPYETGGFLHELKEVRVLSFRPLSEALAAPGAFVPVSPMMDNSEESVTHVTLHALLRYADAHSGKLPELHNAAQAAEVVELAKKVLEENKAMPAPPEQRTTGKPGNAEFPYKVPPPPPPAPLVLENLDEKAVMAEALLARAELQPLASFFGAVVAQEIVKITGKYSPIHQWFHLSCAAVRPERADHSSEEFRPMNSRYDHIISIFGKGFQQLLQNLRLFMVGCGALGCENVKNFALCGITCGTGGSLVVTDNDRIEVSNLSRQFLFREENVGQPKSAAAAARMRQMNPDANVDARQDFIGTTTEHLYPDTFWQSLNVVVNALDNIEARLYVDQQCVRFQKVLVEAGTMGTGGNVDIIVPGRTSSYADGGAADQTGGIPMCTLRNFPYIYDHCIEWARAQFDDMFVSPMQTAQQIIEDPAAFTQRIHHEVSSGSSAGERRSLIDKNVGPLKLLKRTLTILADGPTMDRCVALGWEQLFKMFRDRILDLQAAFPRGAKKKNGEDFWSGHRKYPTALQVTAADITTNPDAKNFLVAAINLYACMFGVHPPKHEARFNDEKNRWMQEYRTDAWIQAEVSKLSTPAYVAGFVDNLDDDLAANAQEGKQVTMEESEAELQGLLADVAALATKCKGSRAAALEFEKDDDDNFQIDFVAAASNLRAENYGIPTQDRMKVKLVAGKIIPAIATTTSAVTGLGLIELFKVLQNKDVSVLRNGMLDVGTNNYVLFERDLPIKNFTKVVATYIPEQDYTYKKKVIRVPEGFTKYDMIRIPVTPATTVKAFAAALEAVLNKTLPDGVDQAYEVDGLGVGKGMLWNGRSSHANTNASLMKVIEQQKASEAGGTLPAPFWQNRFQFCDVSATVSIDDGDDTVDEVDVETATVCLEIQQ
# [3] = target: AMP-activated protein kinase, AMPK (Homo sapiens) (UniProt P54646+O43741+P54619+Q9UGJ0+Q9Y478+Q13131+Q9UGI9); assay: AMP-dependent Kinase enzyme assay. An in vitro enzyme assay that detects ADP turnover that is directly proportional to AMPK activity. This uses naive AMPK that is activated during the assay with MK-8722; type: functional; conditions: 30 µM
# [4] = target: Sialic acid-binding Ig-like lectin 9 (Homo sapiens) (UniProt Q9Y336); assay: Hs-Siglec9 ALPHAscreen SOP 20170721; conditions: 10 µM
# [5] = tested on: Trypanosoma cruzi; assay: Trypanosoma cruzi phosphomannomutase and mannose-1-phosphate guanylyltransferase assay; type: functional; conditions: 10 µM
# [6] = target: T2, Arginase-2, mitochondrial (Homo sapiens) (UniProt P78540); assay: in vitro enzyme assay to detect the production of urea directly proportional to the activity of Arginase II; type: functional; conditions: 33.3 µM; also: in the data most compounds retested in dose-response had high values
# T2 sequence (whole entry): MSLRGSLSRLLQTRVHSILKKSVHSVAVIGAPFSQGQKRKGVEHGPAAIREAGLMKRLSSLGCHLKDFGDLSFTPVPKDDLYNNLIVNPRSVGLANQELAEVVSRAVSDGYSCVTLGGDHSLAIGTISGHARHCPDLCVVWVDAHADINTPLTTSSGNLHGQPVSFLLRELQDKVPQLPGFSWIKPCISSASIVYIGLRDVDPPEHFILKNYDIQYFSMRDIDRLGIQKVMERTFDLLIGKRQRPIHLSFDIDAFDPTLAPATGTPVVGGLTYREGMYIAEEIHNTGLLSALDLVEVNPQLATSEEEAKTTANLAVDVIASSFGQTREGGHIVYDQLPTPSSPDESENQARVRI
# [7] = target: T3, Proteasome subunit beta (Trypanosoma cruzi) (UniProt O96673); assay: Trypanosoma cruzi proteasome chymotrypsin-like activity (TcProtChymo) assay.; also: in the data most compounds retested in dose-response had high values; type: functional; conditions: 9.37 µM
# T3 sequence (whole entry): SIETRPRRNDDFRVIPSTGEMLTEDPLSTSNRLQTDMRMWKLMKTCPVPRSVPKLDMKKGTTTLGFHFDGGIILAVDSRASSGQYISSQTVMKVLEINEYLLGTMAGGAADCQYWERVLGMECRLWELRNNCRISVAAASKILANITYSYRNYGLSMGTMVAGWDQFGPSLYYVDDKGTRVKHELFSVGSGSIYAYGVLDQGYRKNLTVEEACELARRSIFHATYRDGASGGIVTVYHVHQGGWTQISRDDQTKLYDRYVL
# [8] = organism: Homo sapiens; assay: To identify inhibition of the IFN signalling (Jak-Stat) pathway via expression of an eGFP reporter gene under the control of an IFN-stimulated response element (ISRE) containing MxA promoter.; type: functional; conditions: 30 µM
# [9] = target: T4, Tyrosyl-tRNA synthetase, putative (Trypanosoma cruzi (strain CL Brener)) (UniProt Q4DSP6); assay: Trypanosoma cruzi tyrosyl tRNA synthetase (TcYRS) _High Tyrosine SOP; type: functional; conditions: 30 µM; also: in the data most compounds retested in dose-response had high values
# T4 sequence (whole entry): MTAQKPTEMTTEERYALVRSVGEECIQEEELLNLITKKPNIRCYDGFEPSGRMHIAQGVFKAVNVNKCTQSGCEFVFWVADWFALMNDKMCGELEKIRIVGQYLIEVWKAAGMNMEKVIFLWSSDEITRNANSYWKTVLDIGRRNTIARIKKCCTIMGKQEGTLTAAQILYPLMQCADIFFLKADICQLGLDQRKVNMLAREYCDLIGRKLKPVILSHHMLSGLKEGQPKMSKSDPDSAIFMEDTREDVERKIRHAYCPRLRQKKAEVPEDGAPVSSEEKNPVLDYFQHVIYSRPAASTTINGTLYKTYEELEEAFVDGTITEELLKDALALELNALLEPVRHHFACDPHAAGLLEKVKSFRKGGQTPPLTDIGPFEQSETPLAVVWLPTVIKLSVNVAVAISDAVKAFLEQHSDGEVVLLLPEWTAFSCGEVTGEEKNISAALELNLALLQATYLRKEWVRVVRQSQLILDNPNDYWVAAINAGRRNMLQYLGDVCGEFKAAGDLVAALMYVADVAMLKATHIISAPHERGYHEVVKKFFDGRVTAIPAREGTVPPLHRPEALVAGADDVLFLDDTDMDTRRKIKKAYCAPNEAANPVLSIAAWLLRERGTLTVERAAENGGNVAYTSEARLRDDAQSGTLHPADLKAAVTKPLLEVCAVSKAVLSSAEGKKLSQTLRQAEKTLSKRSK
# [10] = target: T4, Tyrosyl-tRNA synthetase, putative (Trypanosoma cruzi (strain CL Brener)); assay: Trypanosoma cruzi tyrosyl tRNA synthetase (TcYRS) SOP; type: functional; conditions: 30 µM
# [11] = target: Chromo domain-containing protein 1 (Saccharomyces cerevisiae (strain ATCC 204508 / S288c) (Baker's yeast)) (UniProt P32657); assay: ScCHD-1 Enzyme Inhibition Assay; type: functional; conditions: 30 µM; also: in the data most compounds retested in dose-response had high values
# Sequence of Chromo domain-containing protein 1 (Saccharomyces cerevisiae (strain ATCC 204508 / S288c) (Baker's yeast)) (P32657 whole entry, the tested form may be a part): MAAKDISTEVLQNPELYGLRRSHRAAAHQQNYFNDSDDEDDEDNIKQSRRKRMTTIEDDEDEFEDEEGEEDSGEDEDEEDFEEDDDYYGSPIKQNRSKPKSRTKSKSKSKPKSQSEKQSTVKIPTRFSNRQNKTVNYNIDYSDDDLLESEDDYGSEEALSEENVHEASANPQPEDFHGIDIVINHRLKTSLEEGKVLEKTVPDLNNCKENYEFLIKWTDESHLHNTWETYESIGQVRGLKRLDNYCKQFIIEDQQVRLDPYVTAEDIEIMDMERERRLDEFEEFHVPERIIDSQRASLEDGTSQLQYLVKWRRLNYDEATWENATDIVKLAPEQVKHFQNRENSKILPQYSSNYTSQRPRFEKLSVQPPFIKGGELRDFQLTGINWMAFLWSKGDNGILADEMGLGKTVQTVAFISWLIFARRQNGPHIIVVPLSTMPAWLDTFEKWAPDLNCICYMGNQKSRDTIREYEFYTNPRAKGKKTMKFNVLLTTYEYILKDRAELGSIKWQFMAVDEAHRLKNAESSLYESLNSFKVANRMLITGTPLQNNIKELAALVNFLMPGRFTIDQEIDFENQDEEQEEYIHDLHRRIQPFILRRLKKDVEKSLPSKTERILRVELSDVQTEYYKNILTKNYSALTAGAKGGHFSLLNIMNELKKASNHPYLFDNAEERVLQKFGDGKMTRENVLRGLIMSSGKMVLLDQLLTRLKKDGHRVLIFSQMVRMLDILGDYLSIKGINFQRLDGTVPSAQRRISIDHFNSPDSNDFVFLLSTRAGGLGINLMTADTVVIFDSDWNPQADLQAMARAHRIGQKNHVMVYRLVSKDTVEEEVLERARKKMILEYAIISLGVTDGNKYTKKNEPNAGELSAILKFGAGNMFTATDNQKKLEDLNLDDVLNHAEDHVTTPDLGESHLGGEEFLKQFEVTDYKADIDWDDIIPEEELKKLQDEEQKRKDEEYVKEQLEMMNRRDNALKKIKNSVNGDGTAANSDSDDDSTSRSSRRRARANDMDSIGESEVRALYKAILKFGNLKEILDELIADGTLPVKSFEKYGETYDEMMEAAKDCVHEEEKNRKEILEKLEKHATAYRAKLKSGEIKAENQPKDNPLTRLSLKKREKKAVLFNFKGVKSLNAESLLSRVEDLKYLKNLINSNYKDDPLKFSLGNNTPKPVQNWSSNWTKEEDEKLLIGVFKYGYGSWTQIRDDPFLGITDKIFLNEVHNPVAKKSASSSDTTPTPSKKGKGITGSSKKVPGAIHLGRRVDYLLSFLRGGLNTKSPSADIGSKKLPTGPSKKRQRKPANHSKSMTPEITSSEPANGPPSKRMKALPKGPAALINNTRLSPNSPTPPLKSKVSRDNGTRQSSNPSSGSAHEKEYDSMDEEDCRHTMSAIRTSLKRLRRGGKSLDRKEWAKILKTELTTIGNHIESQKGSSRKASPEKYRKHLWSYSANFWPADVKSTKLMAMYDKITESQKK
# Sequence of Sialic acid-binding Ig-like lectin 9 (Homo sapiens) (Q9Y336 whole entry): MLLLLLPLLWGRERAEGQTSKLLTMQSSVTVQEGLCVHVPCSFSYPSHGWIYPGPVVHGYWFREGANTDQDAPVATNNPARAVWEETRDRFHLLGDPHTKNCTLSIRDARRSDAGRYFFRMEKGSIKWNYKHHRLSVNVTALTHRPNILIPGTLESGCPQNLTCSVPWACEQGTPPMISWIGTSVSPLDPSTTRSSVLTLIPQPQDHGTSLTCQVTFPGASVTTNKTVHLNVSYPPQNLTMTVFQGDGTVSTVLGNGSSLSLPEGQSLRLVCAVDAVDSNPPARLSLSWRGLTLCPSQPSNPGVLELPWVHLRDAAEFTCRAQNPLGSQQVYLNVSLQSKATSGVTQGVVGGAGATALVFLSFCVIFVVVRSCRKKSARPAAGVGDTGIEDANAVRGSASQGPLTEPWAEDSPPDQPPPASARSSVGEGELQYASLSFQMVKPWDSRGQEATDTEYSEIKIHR
# Sequence of Protein translocase subunit SecA (Escherichia coli (strain K12)) (P10408 whole entry): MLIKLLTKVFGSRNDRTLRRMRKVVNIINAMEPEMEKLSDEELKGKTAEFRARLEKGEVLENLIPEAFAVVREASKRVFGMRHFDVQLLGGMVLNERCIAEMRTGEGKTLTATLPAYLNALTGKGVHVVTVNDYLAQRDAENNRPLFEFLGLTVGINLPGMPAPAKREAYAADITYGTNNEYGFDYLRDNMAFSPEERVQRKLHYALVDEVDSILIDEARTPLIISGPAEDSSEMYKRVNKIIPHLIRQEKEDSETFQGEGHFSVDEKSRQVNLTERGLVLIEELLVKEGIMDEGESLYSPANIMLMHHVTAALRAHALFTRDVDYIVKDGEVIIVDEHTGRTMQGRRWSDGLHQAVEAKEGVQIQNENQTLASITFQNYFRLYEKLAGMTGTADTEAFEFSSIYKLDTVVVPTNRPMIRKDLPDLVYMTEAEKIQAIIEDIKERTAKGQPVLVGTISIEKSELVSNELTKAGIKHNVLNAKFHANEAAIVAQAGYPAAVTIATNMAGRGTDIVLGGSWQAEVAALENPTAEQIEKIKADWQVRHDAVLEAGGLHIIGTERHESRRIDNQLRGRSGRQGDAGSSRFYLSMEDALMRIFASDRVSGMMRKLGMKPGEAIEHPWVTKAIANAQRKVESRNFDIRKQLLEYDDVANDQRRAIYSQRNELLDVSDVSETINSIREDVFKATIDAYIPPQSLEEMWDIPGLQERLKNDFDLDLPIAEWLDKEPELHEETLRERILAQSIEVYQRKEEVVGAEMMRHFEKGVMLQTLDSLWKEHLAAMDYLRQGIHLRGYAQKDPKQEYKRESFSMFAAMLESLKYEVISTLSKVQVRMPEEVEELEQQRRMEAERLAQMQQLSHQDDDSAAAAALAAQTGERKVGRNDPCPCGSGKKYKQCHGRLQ
SMILES,Percent Effect [1],Percent Effect [2],Percent Effect [3],Percent Effect [4],Percent Effect [5],Percent Effect [6],Percent Effect [7],Percent Effect [8],Percent Effect [9],Percent Effect [10],Percent Effect [11]
Cc1nn(CC(C)C)c(N(C)C)c1CNCc1cc2ccccc2[nH]1,-3.68%,10.8%,-5.31%,5.12%,-2.17%,-3.21%,5.77%,2.34%,13.3%,16.1%,-8.01%
Cc1cnn(CC2CCCCN2C(=O)c2ccc3nnc(C)n3c2)c1 (stereo unspecified),3.48%,13%,-0.0421%,-9.14%,-4.6%,-1.9%,15.9%,21%,5.71%,18.8%,-5.8%
CN(C)c1nccc(N2CCO[C@H]3CN(CC4CCOCC4)C[C@H]32)n1,1.86%,11%,-5.46%,12.4%,4.37%,-3.59%,10.5%,30.6%,4.17%,18.5%,-7.93%
CC(c1ccccc1)n1c(SCC(=O)O)nnc1-c1ccccc1Cl (stereo unspecified),-3.8%,15.3%,-8.09%,28.7%,4.57%,-3.53%,9.65%,13.3%,4.21%,12.8%,-5.19%
Cc1nn(C)c(N2CCOCC2)c1CNC(C)c1ccco1 (stereo unspecified),-4.24%,20.8%,131%,26.4%,6.32%,2.21%,13.9%,-7.48%,3.16%,20.5%,-8.31%
CC1CN(C(=O)c2ccn(-c3cccc(Cl)c3)n2)CCO1 (stereo unspecified),-7.39%,20.8%,0.341%,6.09%,7.87%,-2.13%,17.4%,16.3%,8.74%,24.4%,-10.1%
Cc1nc(C)n(C2CCCN(C(=O)c3csc(C(C)C)n3)C2)n1 (stereo unspecified),-5.33%,29.7%,-10.5%,12.2%,8.4%,-10.4%,8.83%,14.5%,8.37%,28.4%,-17.4%
COCCOc1ccc(NC(=O)N(C)Cc2ccsc2)cn1,1.05%,17.7%,-9.72%,-8.23%,-9.35%,2.28%,7.94%,12.9%,2.46%,13.9%,-6.06%
CCC(C(=O)NC)N(c1cccc(C)c1)S(C)(=O)=O (stereo unspecified),-4.2%,16%,-4.91%,18.5%,6.72%,41.7%,4.71%,9.46%,4.92%,13.6%,-3.23%
CCOC(=O)CNC(=O)N1CCN(c2ncccn2)CC1,-2.75%,7.79%,-0.383%,6.61%,4.03%,-13.8%,9.65%,14.3%,5.38%,13.6%,-4.38%
CCc1nccn1C1CCCN(C(=O)c2ccc3[nH]c(=O)[nH]c3c2)C1 (stereo unspecified),-10.8%,7.79%,-15.1%,18.9%,8.24%,2.85%,5.41%,14.2%,8.74%,21.9%,-4.1%
